Assay outcomes (PubChem)
This is one part of a sample in which hits are shown more often than they occur.
nsP2pro inh: Primary qHTS for inhibitors of NSP2Pro chikungunya virus (CHIKV); hit rate 1.1% among 31,000; AID 1964107, 2024; Potency, µM (doses to about 24.9 µM), inactives show at the top dose activity change, negative = inhibition, actives largely listed as inhibitors; FRET peptide cleavage, nsP2pro, fluorescence 1 h; also: nearly all actives have a fitted effect of over 60% in size
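Purified recombinant nsP2pro (150 nM final) in 10 mM Tris-HCl pH 8.0 with 0.01% Tween 20 was preincubated 15 min at room temperature with compound (7 concentrations, up to 25 uM). FRET peptide 2 substrate (2.5 uM final) was then added; fluorescence was read after 1 h.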
CHIKV nsP2 cell: Secondary cell base assay for inhibitors of NSP2Pro Chikungunya virus (CHIKV); shares compounds with nsP2pro inh; cell-based CHIKV nsP2 protease reporter assay; Potency, µM (titrated, usually from 51.1 µM), inactives show top-dose activity change, negative = inhibition, hits mostly inhibitors; hit rate 10% among 450; AID 1964100, 2024; also: nearly all actives have a fitted effect of over 70% in size
NSP2 full ctr: Selectivity profile for inhibitors of NSP2Pro chikungunya virus (CHIKV): Full length NSP2 enzyme counterscreen (CHIKV-NSP2); shares compounds with nsP2pro inh; Full-length CHIKV NSP2 protease enzymatic counterscreen; Potency, µM (top dose mostly 50.7 µM), without a hit: top-dose activity change, negative = inhibition, most hits filed as inhibitors; hit rate 39% among 410; also: nearly all actives have a fitted effect of over 65% in size
Furin counter: Selectivity profile for inhibitors of NSP2Pro chikungunya virus (CHIKV): Human furin counterscreen. Recombinant human furin enzymatic counterscreen, fluorogenic substrate. Potency, µM (doses to about 50.6 µM), for the others: at the top dose activity change, negative = inhibition, most hits filed as inhibitors. shares compounds with nsP2pro inh. hit rate 6% among 410. AID 1964102, 2024
nsP2 NS23 pep: Selectivity profile for inhibitors of NSP2Pro chikungunya virus (CHIKV): Endogenous NS2/3 peptide Counterscreen. shares compounds with nsP2pro inh. Purified CHIKV nsP2 protease, endogenous NS2/3 peptide cleavage. Potency, µM (highest dose often 51 µM), without a hit: at the highest dose activity change, negative = inhibition, actives largely listed as inhibitors. hit rate 34% among 410. AID 1964103, 2024; also: nearly all actives have a fitted effect of over 55% in size
Papain counter: Selectivity profile for inhibitors of NSP2Pro chikungunya virus (CHIKV): Papain Counterscreen; shares compounds with nsP2pro inh; purified papain protease activity, enzymatic inhibition; Potency, µM (titrated, usually from 51 µM), for inactives: top-dose activity change, negative = inhibition, actives largely listed as inhibitors; hit rate 5% among 410
nsP2pro conf qHTS: Confirmatory qHTS for inhibitors of NSP2Pro chikungunya virus (CHIKV); AID 1964105, 2024; CHIKV nsP2 protease enzymatic activity, qHTS; hit rate 43% among 410; shares compounds with nsP2pro inh; Potency, µM (doses to about 25.5 µM), for the others: top-dose activity change, negative = inhibition, hits mostly inhibitors; also: nearly all actives have a fitted effect of over 75% in size
HCV NS3 counter: Selectivity profile for inhibitors of NSP2Pro chikungunya virus (CHIKV): NS34A-HCV Counterscreen | hit rate 20% among 410 | AID 1964106, 2024 | HCV NS3/4A protease biochemical counterscreen | shares compounds with nsP2pro inh | Potency, µM (top dose mostly 50.9 µM), most hits filed as inhibitors; also: nearly all actives have a fitted effect of over 55% in size
Starred values were filed as active, the others as inactive; i = inactive; ? = inconclusive; ! = not confirmed by another sample; [ ] = remark or other dose. Calls follow the shape of the full dose curve. % is scaled to controls: 0 for no effect and ±100 for the full control effect; potency is read from the fitted curve at half-maximal effect.

SMILES | nsP2pro inh | others
CC(O)c1cc(C(=O)N[C@@H](C)Cn2ccc(-c3ccc(C#N)c(Cl)c3)n2)n[nH]1 (some centres not stated) | -4.7%
O=C(c1cccc(Br)c1)N1CCC(N2CCCC2)CC1 | -8.9%
Cn1cc(C2=C(c3cn(CCCN)c4ccccc34)C(=O)NC2=O)c2ccccc21 | 9.2%
O=C(c1cc(F)ccc1Cl)N1CCCC1c1nncn1Cc1ccncc1 (configuration not stated) | -7.9%
COC1=Cc2c(nc3n(c2=O)C(C)C(=O)NC3(O)C(C)C)OC=C1 (configuration not stated) | ? | CHIKV nsP2 cell=-3.7%[33.5 µM];NSP2 full ctr=-0.1%[33.5 µM];Furin counter=-12.8%[33.5 µM];nsP2 NS23 pep=-23.1%[33.5 µM];Papain counter=-12.7%[33.5 µM];nsP2pro conf qHTS=?;HCV NS3 counter=i
Cc1nc(CCN(C)c2ncnc3ccc(-c4ccc5c(c4)OCO5)cc23)cs1 | 0.6%
CCN(CC)C(=S)SSC(=S)N(CC)CC | 2.48µM*! | CHIKV nsP2 cell=12.6µM*;NSP2 full ctr=14.6µM*;Furin counter=-9.0%;nsP2 NS23 pep=9.19µM*;Papain counter=?;nsP2pro conf qHTS=1.79µM*;HCV NS3 counter=?
COc1ccc(-c2ccc(NC(=O)c3cccs3)cn2)cc1 | ? | CHIKV nsP2 cell=0.2%;NSP2 full ctr=?;Furin counter=-4.1%;nsP2 NS23 pep=-14.6%;Papain counter=-3.8%;nsP2pro conf qHTS=-6.5%;HCV NS3 counter=?
Cn1nc(-c2cccc(F)c2)c(N2CCCC2)c1NC(=O)NCc1ccccc1 | -3.0%
O=C(NC(c1ccco1)c1cc(Cl)c2cccnc2c1O)c1ccc(F)c(F)c1 (configuration not stated) | i
C#CCOc1cc(C2=Nn3c(nnc3-c3ccc(OCC(C)=O)cc3)SC2)ccc1OC | -0.6%
COC(=O)C1CCc2sc(NC(=O)Cc3ccccc3)c(C(=O)Nc3ccc(Cl)cc3)c21 (configuration not stated) | i
CCOc1cc(/C=C(\C#N)C(=O)Nc2ccc(OC)cc2)ccc1OCc1cc(=O)n2nc(CC)sc2n1 | -16.9%
Cc1nc(CSc2ncnc3ccc(-c4ccc5c(c4)OCO5)cc23)cs1 | 1.1%
CCN(Cc1sccc1C)c1ncnc2ccc(-c3ccc4c(c3)OCO4)cc12 | i
COc1cccc(C(=O)N2CCC(N3C(=O)c4c(c(C)nn4-c4ccccc4)C3C3CC3)C2)c1 (configuration not stated) | i
O=Cc1ccc(N2CCN([S+](=O)([O-])C3CC3)CC2=O)cc1 | i
O=C(c1cn(CCC2CCCCC2)nn1)N1CCN(C(=O)c2ccco2)CC1 | -11.0%
CN(C)c1cccc(-c2nc(N3CCC(C(N)=O)CC3)ncc2F)c1 | 4.9%
CC(OC(=O)NCC1(CC(=O)O)CCCCC1)OC(=O)C(C)C (configuration not stated) | -15.0%
